{"source": "the supplement of paper PMC11732987", "about": "“Enantioselective OTUD7B fragment discovery through chemoproteomics screening and high-throughput optimisation” (Communications Chemistry, 2025)", "test_in_all_cases": "log2 ratio of Biotin-Ahx-Ub-VS probe labelling (fragment/DMSO); higher = less target engagement (more negative = stronger competition), active = hit call of the paper (q ≤ 0.05, log2 ratio ≤ -1)", "conditions_in_all_cases": "compound concentration: 200 uM; treatment time: 3 h", "key": {"USP19": {"target": "T1, USP19 (UniProt O94966)", "T1 sequence (whole entry)": "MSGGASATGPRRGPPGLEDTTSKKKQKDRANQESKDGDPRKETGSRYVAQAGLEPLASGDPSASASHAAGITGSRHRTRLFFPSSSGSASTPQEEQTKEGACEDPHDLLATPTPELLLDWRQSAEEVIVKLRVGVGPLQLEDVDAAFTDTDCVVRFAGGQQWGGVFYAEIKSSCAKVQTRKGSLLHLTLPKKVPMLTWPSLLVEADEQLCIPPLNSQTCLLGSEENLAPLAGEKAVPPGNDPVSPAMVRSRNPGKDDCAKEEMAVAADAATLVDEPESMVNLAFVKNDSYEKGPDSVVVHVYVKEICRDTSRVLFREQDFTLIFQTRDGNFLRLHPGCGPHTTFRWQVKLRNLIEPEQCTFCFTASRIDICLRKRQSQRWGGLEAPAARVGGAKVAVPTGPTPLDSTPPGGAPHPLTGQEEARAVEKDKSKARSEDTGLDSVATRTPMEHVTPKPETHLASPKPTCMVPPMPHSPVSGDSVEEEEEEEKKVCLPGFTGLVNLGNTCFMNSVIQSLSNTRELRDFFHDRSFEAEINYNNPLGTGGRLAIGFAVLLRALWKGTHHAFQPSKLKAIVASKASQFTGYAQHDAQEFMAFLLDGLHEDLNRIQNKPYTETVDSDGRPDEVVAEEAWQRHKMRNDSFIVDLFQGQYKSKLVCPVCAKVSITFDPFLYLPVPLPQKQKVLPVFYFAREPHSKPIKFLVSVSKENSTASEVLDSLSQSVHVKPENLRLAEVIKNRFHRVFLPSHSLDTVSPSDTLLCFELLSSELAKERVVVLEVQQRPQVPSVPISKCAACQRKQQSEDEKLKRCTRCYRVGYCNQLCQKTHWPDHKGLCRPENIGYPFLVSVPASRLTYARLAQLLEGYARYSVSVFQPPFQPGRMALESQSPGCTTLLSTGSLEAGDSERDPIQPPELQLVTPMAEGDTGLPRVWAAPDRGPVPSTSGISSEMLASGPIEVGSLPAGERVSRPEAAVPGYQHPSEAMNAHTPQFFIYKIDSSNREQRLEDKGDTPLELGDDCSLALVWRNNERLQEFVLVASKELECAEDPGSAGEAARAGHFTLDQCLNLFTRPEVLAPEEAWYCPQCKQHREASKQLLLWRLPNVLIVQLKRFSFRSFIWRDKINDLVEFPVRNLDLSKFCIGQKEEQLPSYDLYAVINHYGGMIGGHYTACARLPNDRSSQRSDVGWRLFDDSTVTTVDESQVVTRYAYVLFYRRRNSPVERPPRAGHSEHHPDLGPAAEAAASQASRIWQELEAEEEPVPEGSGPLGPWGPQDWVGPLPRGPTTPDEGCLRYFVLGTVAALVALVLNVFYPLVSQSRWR", "how_it_was_run": "(§1)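 Using Biotin-Ahx-Ub-VS at 0.5 µM final for 1 h, DUBs were labelled in HEK293T lysate (495 µg per sample) that had first been treated in triplicate with fragment at 200 µM or vehicle for 3 h. NeutrAvidin enrichment, LysC and trypsin digestion and diaPASEF LC-MS/MS followed. Spectronaut label-free quantities were global-median-normalised. Values are average log2 fragment/vehicle ratios by unpaired t-test, using proteins with ≥2 unique peptides.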"}, "USP22": {"target": "T2, USP22 (UniProt Q9UPT9)", "T2 sequence (whole entry)": "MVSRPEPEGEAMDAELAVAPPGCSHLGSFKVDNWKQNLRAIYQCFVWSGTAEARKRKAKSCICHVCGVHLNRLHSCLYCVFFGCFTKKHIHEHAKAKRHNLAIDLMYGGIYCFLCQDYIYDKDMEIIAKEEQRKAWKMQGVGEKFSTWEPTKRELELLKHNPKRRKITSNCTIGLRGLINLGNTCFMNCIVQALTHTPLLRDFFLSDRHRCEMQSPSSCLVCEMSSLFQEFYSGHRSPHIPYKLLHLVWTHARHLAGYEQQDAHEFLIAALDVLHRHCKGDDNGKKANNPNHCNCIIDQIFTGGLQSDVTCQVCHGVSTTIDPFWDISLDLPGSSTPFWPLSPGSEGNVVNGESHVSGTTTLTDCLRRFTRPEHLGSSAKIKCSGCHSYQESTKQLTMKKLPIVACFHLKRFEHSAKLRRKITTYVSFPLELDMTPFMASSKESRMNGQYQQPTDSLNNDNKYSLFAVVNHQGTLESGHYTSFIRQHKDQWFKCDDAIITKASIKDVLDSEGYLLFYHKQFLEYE", "how_it_was_run": "as §1"}, "USP24": {"target": "USP24 (UniProt Q9UPU5)", "sequence (Q9UPU5 whole entry)": "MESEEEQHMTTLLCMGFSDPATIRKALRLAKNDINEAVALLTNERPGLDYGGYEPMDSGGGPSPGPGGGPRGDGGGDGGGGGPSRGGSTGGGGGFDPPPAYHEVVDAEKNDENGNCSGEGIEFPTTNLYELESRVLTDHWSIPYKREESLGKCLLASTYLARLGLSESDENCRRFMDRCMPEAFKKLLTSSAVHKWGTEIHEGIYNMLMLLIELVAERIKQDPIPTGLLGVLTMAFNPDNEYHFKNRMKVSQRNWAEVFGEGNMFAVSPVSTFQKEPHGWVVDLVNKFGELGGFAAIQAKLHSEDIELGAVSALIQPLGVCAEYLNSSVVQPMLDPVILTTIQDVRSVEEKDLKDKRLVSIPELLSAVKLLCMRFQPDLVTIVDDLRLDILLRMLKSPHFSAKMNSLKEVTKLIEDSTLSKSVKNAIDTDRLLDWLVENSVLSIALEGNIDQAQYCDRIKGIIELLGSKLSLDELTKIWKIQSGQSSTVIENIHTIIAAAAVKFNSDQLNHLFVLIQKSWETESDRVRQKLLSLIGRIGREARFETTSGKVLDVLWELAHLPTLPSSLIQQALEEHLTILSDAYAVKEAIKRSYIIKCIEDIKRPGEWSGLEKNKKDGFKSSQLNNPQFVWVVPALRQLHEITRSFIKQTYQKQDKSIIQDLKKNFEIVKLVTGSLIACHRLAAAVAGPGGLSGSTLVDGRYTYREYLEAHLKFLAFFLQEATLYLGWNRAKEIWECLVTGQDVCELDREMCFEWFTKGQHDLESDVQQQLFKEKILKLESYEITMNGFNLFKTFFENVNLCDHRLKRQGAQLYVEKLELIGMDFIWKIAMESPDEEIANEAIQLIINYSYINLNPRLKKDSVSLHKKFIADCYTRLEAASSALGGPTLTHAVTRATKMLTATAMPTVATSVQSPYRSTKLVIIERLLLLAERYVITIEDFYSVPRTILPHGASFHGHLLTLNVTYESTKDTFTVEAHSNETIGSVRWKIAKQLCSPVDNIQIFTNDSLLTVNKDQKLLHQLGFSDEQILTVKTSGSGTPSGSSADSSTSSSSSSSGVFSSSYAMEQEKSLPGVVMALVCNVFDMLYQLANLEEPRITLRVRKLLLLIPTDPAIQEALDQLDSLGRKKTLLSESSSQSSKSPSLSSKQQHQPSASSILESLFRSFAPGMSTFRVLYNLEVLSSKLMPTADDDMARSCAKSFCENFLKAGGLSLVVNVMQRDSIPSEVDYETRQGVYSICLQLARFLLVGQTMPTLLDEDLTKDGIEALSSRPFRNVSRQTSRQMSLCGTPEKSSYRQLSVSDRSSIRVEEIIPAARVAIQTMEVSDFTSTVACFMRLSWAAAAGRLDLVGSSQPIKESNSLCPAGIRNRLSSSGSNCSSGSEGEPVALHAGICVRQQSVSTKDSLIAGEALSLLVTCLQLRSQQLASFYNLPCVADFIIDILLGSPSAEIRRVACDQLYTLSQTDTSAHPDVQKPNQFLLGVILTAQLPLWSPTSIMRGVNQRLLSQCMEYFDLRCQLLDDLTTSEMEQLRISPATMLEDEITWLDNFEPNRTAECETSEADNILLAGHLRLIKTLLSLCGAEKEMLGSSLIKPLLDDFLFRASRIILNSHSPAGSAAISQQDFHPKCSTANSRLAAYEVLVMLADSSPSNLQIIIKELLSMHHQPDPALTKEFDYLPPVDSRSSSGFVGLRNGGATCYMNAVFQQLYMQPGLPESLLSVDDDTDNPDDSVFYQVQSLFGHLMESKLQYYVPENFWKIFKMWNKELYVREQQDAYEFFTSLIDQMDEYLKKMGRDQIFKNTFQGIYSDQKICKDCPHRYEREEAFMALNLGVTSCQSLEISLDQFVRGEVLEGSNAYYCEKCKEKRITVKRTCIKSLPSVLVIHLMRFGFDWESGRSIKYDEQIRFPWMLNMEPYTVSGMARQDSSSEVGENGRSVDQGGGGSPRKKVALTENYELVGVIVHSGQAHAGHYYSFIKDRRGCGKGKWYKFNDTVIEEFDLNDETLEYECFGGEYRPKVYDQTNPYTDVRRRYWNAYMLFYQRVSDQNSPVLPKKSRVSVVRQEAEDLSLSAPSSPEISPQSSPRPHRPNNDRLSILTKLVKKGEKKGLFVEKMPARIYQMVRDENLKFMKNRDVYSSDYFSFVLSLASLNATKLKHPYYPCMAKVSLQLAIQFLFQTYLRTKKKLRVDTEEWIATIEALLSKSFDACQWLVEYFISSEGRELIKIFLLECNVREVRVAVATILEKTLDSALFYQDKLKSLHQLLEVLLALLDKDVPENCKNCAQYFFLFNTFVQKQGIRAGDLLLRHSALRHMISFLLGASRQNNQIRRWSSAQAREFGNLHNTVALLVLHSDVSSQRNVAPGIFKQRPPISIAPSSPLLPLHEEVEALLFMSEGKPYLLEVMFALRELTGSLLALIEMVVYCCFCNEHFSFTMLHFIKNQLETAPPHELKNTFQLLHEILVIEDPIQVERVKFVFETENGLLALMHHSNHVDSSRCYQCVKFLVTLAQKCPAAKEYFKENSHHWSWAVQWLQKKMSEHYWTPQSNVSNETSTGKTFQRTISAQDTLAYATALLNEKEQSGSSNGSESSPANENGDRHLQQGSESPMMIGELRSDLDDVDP", "how_it_was_run": "as §1"}, "USP25": {"target": "T3, USP25 (UniProt Q9UHP3)", "T3 sequence (whole entry)": "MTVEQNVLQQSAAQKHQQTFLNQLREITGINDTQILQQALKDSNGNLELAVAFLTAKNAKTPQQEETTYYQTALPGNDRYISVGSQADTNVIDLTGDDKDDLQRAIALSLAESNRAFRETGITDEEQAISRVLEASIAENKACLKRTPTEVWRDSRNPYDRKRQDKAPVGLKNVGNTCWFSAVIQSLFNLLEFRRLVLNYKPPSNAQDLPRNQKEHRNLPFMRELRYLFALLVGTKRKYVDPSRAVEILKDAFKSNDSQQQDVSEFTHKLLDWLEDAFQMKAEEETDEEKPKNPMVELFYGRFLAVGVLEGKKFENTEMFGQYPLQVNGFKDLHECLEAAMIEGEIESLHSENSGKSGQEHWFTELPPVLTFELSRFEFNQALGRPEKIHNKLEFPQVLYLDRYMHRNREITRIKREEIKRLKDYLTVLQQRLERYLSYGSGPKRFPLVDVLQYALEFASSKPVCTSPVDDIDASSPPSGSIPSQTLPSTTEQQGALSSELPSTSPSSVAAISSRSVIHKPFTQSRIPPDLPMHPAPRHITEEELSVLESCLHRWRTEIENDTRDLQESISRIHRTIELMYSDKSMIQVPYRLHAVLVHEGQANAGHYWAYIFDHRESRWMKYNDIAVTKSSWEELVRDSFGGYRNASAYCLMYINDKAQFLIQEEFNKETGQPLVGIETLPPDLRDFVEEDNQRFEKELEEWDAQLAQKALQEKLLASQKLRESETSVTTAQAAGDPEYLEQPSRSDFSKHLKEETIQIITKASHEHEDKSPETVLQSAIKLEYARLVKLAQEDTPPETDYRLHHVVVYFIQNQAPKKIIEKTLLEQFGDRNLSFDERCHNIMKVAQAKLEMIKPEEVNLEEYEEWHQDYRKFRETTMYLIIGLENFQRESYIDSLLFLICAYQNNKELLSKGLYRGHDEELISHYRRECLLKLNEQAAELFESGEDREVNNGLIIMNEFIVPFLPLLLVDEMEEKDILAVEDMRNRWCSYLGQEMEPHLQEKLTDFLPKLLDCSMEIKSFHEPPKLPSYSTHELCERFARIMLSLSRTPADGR", "how_it_was_run": "as §1"}, "USP28": {"target": "T4, USP28 (UniProt Q96RU2)", "T4 sequence (whole entry)": "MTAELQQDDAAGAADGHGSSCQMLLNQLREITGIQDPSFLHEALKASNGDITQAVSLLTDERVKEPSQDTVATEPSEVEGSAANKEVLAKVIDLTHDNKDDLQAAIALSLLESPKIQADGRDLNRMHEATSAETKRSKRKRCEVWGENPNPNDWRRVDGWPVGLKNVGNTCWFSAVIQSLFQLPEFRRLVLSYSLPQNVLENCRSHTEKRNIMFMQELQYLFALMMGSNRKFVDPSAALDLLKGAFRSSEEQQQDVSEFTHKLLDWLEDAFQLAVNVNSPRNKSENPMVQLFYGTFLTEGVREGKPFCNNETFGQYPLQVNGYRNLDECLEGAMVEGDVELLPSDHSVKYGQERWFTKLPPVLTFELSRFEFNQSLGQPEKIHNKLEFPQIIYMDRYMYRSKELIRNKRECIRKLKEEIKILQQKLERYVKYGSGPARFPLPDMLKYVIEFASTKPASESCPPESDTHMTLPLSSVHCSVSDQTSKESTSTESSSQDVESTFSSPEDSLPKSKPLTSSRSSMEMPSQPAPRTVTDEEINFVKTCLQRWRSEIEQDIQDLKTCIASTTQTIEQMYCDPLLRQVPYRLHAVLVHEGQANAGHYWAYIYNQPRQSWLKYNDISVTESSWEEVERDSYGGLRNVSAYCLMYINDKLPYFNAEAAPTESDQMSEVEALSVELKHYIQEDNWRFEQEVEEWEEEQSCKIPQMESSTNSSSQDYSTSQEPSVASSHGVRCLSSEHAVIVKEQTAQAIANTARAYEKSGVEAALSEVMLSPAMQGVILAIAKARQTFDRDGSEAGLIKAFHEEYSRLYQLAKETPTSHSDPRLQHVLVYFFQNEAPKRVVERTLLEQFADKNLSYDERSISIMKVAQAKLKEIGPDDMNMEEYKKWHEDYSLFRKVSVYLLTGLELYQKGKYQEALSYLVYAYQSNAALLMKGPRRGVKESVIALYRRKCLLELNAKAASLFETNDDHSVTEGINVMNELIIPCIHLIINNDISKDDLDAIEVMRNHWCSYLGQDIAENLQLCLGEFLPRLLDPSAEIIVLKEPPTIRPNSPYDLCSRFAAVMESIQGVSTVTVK", "how_it_was_run": "as §1"}}, "note": "Unmarked numbers belong to inactive results."}
{"smiles": "CC(NC(=O)CCl)c1csc(-c2ccccc2)n1.Cl", "note": "(stereo not given)", "values": [{"measurement": "log2 ratio of Biotin-Ahx-Ub-VS probe labelling", "setting": "USP19", "value": -0.563}, {"measurement": "log2 ratio of Biotin-Ahx-Ub-VS probe labelling", "setting": "USP22", "value": -0.723}, {"measurement": "log2 ratio of Biotin-Ahx-Ub-VS probe labelling", "setting": "USP24", "value": -0.822}, {"measurement": "log2 ratio of Biotin-Ahx-Ub-VS probe labelling", "setting": "USP25", "value": -0.638}, {"measurement": "log2 ratio of Biotin-Ahx-Ub-VS probe labelling", "setting": "USP28", "value": "-1.79 (active)"}]}
